Source: PubChem
ATG4B inhibitor = ATG4B (human) cysteine protease inhibition. Q9Y4P1. inhibition, % at 8.33 µM. AID 504462. ATG4B cleavage of LC3-PLA2, NBD-HPC fluorescence, 1 h. 340,000 tested, 0.51% active; in the data active means inhibition above about 40%
Rin1 Abl inh = blocks binding of human Rin1 to Abl; P00519+Q13671; TR-FRET Rin1/Abl binding, biochemical; inhibition, % at 7.35 µM; 360,000 tested, 0.4% active; in the data active means inhibition above about 5%, passing the limit was not always enough
SUMO1 PPI mod = SUMO1-SIM interaction modulation; SUMO1 binding to a labelled peptide, TR-FRET, 1 h; inhibition, % at 20 µM; 360,000 tested, 0.33% active; AID 602429; in the data active means inhibition above about 37%
Neddylation inh = cullin neddylation inhibition | P61081+Q13564 | TR-FRET cullin neddylation, biochemical | inhibition, % at 25 µM | 360,000 tested, 0.58% active; in the data active means inhibition above about 36%
Target sequence (P61081 whole entry, looked up): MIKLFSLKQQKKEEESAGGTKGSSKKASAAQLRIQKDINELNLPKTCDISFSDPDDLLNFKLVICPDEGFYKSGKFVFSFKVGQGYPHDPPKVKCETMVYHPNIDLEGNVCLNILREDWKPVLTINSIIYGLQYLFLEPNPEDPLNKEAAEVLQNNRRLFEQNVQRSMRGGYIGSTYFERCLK
Target sequence (Q13564 whole entry, looked up): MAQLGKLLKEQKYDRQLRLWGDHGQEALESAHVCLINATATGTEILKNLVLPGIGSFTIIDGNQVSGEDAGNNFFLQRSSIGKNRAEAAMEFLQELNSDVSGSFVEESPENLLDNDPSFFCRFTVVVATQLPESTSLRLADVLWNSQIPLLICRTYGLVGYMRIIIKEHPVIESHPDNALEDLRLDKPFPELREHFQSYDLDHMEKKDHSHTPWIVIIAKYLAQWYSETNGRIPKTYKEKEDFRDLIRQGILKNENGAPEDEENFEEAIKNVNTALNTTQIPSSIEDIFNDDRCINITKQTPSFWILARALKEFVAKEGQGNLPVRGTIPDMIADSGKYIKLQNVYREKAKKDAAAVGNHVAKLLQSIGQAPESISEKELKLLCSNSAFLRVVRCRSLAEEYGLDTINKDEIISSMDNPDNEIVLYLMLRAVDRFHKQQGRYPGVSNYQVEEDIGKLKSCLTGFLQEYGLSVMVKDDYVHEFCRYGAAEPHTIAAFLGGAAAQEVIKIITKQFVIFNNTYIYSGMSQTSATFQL
ATG4B conf = confirmation of human ATG4B inhibitors. shares compounds with ATG4B inhibitor. ATG4B protease fluorescent substrate cleavage assay. inhibition, % at 8.33 µM. 320 tested, 92% active. AID 504757; in the data active means inhibition above about 39%
PLA2 counter = inhibits human PLA2, flagging false ATG4B inhibitors; shares compounds with ATG4B inhibitor; purified PLA2, NBD-C6-HPC fluorescence, 45 min; inhibition, % at 8.33 µM; 1,600 tested, 66% active; AID 588402; in the data active means inhibition above about 50%
* marks the source's active call; other numbers are inactive results; i = inactive; · = no result given. The list is not random: actives were taken first. Their share in the collection is about 1.7%.

SMILES	ATG4B inhibitor	Rin1 Abl inh	SUMO1 PPI mod	Neddylation inh	PLA2 counter	others
CC(C)(C)c1ccc(C(=O)N2CCC2(C)C(=O)Nc2ccc3nc[nH]c3c2)cc1 (centres undefined)	·	-3.8	4.3	-7.6	·
O=C(O)c1ccc(-c2ccc(/C=N/Nc3ccc([N+](=O)[O-])cc3)o2)cc1	-0.6	-3.3	-28.2	-24.9	·
Cc1nc(NS(=O)(=O)c2cccs2)c2c3c(sc2n1)CCC3	4.3	0.2	10.0	-0.1	·
CCOC(=O)N1CCN(C(c2ccnc3ccccc23)c2nnnn2-c2ccc3c(c2)OCCO3)CC1 (centres undefined)	·	·	0.9	-0.2	·
Cc1c(C)c(C)c(CO/N=C/c2cccs2)c(C)c1C	60.3*	0.9	-4.1	-8.7	41.6	ATG4B conf=66.5*
O=C(NCc1cccc(C(F)(F)F)c1)c1cc(Cl)cc(Cl)c1	51.7*	-0.3	-1.7	-5.8	42.2	ATG4B conf=60.3*
O=C(NC1CCCCC1)c1nn2c(C(F)(F)F)cc(-c3ccco3)nc2c1Br	2.5	3.2	-5.6	8.4	·
CCOC(=O)N1CCN(C(=O)c2cc3c(=O)n4cccc(C)c4nc3s2)CC1	-14.6	2.0	-30.5	·	·
CC1CC(=O)C(C(C2=C(O)CC(C)CC2=O)c2ccccc2)=C(O)C1 (centres undefined)	6.7	2.5	-0.2	4.0	·
COc1cccc(C(c2c(C)[nH]n(-c3ccccc3)c2=O)c2c(C)[nH]n(-c3ccccc3)c2=O)c1O	3.5	5.7	3.8	7.8	·
Cc1ccc(-c2nc3ccc(Br)cn3c2Cc2cccc(F)c2)cc1	·	-2.4	1.6	-178.2	·
CCOC(=O)C1(C)CCCN(C(=O)c2ccc(C)c(F)c2)C1 (centres undefined)	·	-2.8	-5.4	0.2	·
O=C1C(=C(c2ccccc2)c2ccccc2)Nc2ccccc21	42.7*	-7.6	-38.1	-53.1	50.0*
O=C(NNC(=O)c1nn(-c2ccc(F)cc2)ccc1=O)c1ccccc1Cl	42.1*	-2.6	-23.5	-24.8	-21.1
CC(=O)Nc1ccc(S(=O)(=O)Nc2nc3ccccc3nc2Nc2ccc3ccccc3c2)cc1	48.1*	0.5	-0.5	·	57.9*
CCCCC1OC23CCCCC2C(C#N)(C(=N)O3)C1(C#N)C#N (centres undefined)	-10.5	-2.9	5.4	·	·
COc1cn(-c2ccccc2)nc1C(=O)Nc1ccc(C)cc1	2.0	1.2	6.8	27.7	·
COc1ccc(-c2[nH]nc3c2C(c2ccc(OC(=O)N4CCOCC4)cc2)C(C#N)=C(N)O3)cc1 (centres undefined)	41.7*	·	·	·	44.0	ATG4B conf=75.9*
CCOc1ccccc1NC(=O)CCNC(=O)C1CCN(S(=O)(=O)c2ccccc2)CC1	·	-0.6	-0.6	9.4	·
Cc1ccc(NC(=O)C2CC(=O)N(c3ccccc3Cl)C2)cc1S(=O)(=O)N1CCOCC1 (centres undefined)	-8.9	2.9	-1.0	-22.4	·
O=C(/C=C/[C@H]1O[C@@H](n2cnc3c(NC(=O)c4ccccc4)ncnc32)[C@H](O)[C@@H]1O)NCc1ccc2c(c1)OCO2	·	2.5	4.4	-2.3	·
CCOC(=O)C1(C)C(=O)CC2c3nc4ccccc4cc3CN2C1=O (centres undefined)	·	2.4	-9.4	12.6	·
CCC(=O)N1CCCC(C)(C(=O)Nc2ccc(C)c(C)c2)C1 (centres undefined)	·	-3.6	-2.9	7.3	·
CC1=CCC[C@@H]2[C@@](C)(CC/C(C)=C/C(=O)O)[C@H](C)CC[C@@]12C	79.4*	2.1	32.4	-22.6	80.9*
COc1cc(OC)cc(-c2nnc(SCc3c(F)cccc3Cl)o2)c1	58.8*	-0.8	3.3	0.5	58.1*
SMILES	ATG4B inhibitor	Rin1 Abl inh	SUMO1 PPI mod	Neddylation inh	PLA2 counter	others
COCCn1c(C)cc(C(=O)CSc2nc(C)nc3sc4c(c23)CCC4)c1C	57.4*	-0.9	-2.6	-14.2	36.6
Cc1ccccc1NC(=O)CNC(=O)c1ccc(C(F)(F)F)cc1	-0.8	0.9	-1.9	-0.8	·
CCOC(=O)C1=C(C)N=c2s/c(=C/c3cccc([N+](=O)[O-])c3O)c(=O)n2C1c1cc(OC)c(OC)c(OC)c1 (centres undefined)	-1.0	-3.5	-5.9	-12.8	·
CCN1C(C(=O)c2ccccc2)=C(Nc2ccccc2C)c2ccccc2S1(=O)=O	50.8*	0.7	1.3	4.7	55.1*
CCCc1nc(SCC(=O)NC2CC2)c2c(C)c(C)sc2n1	3.1	1.8	6.2	-17.1	·
Cc1noc(/C=C/c2ccco2)c1S(=O)(=O)N1CCC(C(=O)N2c3ccccc3CC2C)CC1 (centres undefined)	47.7*	3.5	4.4	12.6	75.8*
O=c1cc(-c2ccccc2Cl)oc2c(NS(=O)(=O)c3ccccc3OC(F)(F)F)ccc(O)c12	42.9*	·	·	·	77.7*
COc1cc(/C=C/C(O)=C/C(=O)/C=C/c2ccc(O)cc2)ccc1O	48.4*	1.2	-6.5	2.6	47.2
COc1ccc2cc(C=NS(=O)(=O)c3ccc(C)cc3)n(C)c2c1	83.0*	-2.0	-26.0	-29.6	74.7*
CC(C)(C)[C@@H]1C=C(C(=O)N2CCN(Cc3ccccc3)CC2)O[C@H](OCc2ccc(CO)cc2)C1	-12.6	4.8	0.5	-3.6	·
Cc1ccc2sc(=O)[nH]c2c1	-4.9	-4.0	-5.5	2.1	·
Cc1ccc(N2C(=O)CN(Cc3ccccc3)C2=S)cc1C	75.2*	2.0	-9.4	10.0	79.2*
O=C(O)C1Nc2c(C(F)(F)F)ccc(Cl)c2C2C=CCC12 (centres undefined)	17.4	0.8	-1.8	0.5	·
COC(=O)C1=C(C)Nc2nc(SCc3ccccc3)[nH]c(=O)c2C1c1cccs1 (centres undefined)	52.9*	1.0	1.2	10.2	49.2
COc1ccc(Cc2nnc(NC(=O)c3cccc([N+](=O)[O-])c3)s2)cc1	50.9*	-1.7	-22.0	-7.0	4.5
COc1ccccc1OCc1ccc(C(=O)n2nc(C)c(Cl)c2C)o1	75.1*	-2.1	4.6	5.0	77.2*
CC(C)(C)c1[nH]nc2c1C(c1ccc(OC(=O)c3ccco3)cc1)C(C#N)=C(N)O2 (centres undefined)	83.1*	-0.7	-2.3	-2.2	85.9*
NS(=O)(=O)c1ccc(NC(=O)c2cccc3cc4ccccc4nc23)cc1	-8.9	-1.2	-2.7	13.9	·
Cc1ccc(CN(c2ccc(C(=O)N3CCc4ccccc4C3)cc2)S(C)(=O)=O)cc1	55.5*	-1.6	-0.4	2.0	59.9*
CCNC(=S)N/N=C/c1cn(Cc2ccc(F)cc2)c2ccccc12	8.3	-1.1	4.8	0.6	·
Cc1ccc(S(=O)(=O)Nc2ccccc2C(=O)Nc2nc(-c3ccc(F)cc3)cs2)cc1	47.5*	0.9	14.3	·	59.6*
NC(=O)c1ccc(Oc2ccc(Cl)c3ccccc23)c([N+](=O)[O-])c1	62.0*	-0.5	-3.9	-0.9	54.1*
